Measurements from PubChem BioAssay (NCI).
The panel holds about 79,000 compounds, 15% with a hit somewhere; the sample as a whole holds those more often. Unmarked numbers belong to inactive results. Activity calls are given as the source filed them. No stated cut-off is given here; in the data, active means growth inhibition above about 70%; inactive means the rest.

Legend:
[1] = NCI Yeast Anticancer Drug Screen. Data for the rad50 strain (AID 155);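 further: 0% = growth of vehicle-only cultures of the same strain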; conditions: S. cerevisiae rad50 strain growth inhibition, active compounds read high
Method in brief: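 Genetically altered yeast (DNA repair pathway); compound treatment; growth inhibition vs vehicle ctrl.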

[2] = NCI Yeast Anticancer Drug Screen. Data for the mec2-1 strain (AID 157); conditions: S. cerevisiae mec2-1 strain, active compounds read high
Method in brief: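 Compounds were applied to mec2-1 yeast cells. Their growth was then compared with that of vehicle-treated cultures to give growth inhibition.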

[3] = NCI Yeast Anticancer Drug Screen. Data for the sgs1 mgt1 strain (AID 161);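 further: 0% = growth of cultures given vehicle only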; conditions: S. cerevisiae sgs1 mgt1 strain, active compounds read high
Method in brief: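 Compounds are added to genetically altered yeast, and growth is compared with cultures given vehicle alone to give percent inhibition.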

[4] = NCI Yeast Anticancer Drug Screen. Data for the cln2 rad14 strain (AID 165);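 further: 0% = growth equal to vehicle treated cultures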; conditions: S. cerevisiae cln2 rad14 strain, active compounds read high
Method in brief: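 Strain: cln2 rad14 yeast, altered in cell cycle control and DNA damage repair. Read-out: growth inhibition vs vehicle.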

[5] = NCI Yeast Anticancer Drug Screen. Data for the bub3 strain (AID 167); conditions: S. cerevisiae bub3 mutant strain, active compounds read high
Method in brief: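 Yeast carrying a defined mutation is treated with each compound, and growth is compared with that of vehicle-exposed cells to give inhibition.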

[6] = NCI Yeast Anticancer Drug Screen. Data for the mlh1 rad18 strain (AID 175); conditions: S. cerevisiae mlh1 rad18 strain growth inhibition, active compounds read high
Method in brief: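 A repair-deficient yeast strain is exposed to test compound, and growth is scored relative to vehicle-treated controls.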

[7] = at 5.0 µM (retest, dose inferred, filed as 0.5)
[8] = at 50.0 µM (retest, dose inferred, filed as 5.0)

| Structure (SMILES) | growth inhibition [1, 7] [%] | growth inhibition [1, 8] | growth inhibition ([1]; at 50.0 µM) | growth inhibition [2, 7] [%] | growth inhibition [2, 8] | growth inhibition ([2]; at 50.0 µM) | growth inhibition [3, 7] [%] | growth inhibition [3, 8] | growth inhibition ([3]; at 50.0 µM) | growth inhibition [4, 7] [%] | growth inhibition [4, 8] | growth inhibition ([4]; at 50.0 µM) | growth inhibition [5, 7] [%] | growth inhibition [5, 8] | growth inhibition ([5]; at 50.0 µM) | growth inhibition [6, 7] [%] | growth inhibition [6, 8] | growth inhibition ([6]; at 50.0 µM) |
| --- | --- | --- | --- | --- | --- | --- | --- | --- | --- | --- | --- | --- | --- | --- | --- | --- | --- | --- |
| COc1cccc(C(c2cc3c(cc2O)OCO3)N2CCCC2)c1O (centres undefined) | 0 | 52% | 48.2% | 1 | 44% | 46.5% | -5 | 48% | 61.1% | -6 | 24% | 7.85% | 6 | 47% | 41.2% | -1 | 62% | 77% (active) |
| Cc1cc(N=Nc2ccccc2)ccc1O | -13 | 99% (active) | 99.4% (active) | -11 | 100% (active) | 99.5% (active) | -2 | 100% (active) | 99.5% (active) | -31 | 99% (active) | 99.3% (active) | 6 | 99% (active) | 99.3% (active) | -8 | 99% (active) | 99.3% (active) |
| Cc1ccc2nc(CC(=O)c3cccnc3)c(CC(=O)c3cccnc3)nc2c1 | 7 | 95% (active) | 76.3% (active) | 12 | 94% (active) | 63.2% | -1 | 87% (active) | 66.7% | 14 | 96% (active) | 76.3% (active) | 8 | 93% (active) | 60.7% | 1 | 91% (active) | 60.5% |
| CCOC(=O)c1c(N2CCCC2)nsc1Nc1ccc(F)cc1 | -3 | 90% (active) | 91.8% (active) | -1 | 93% (active) | 87.2% (active) | 13 | 90% (active) | 92% (active) | 2 | 75% (active) | 45% | 1 | 92% (active) | 94.8% (active) | -2 | 88% (active) | 93.5% (active) |
| CN(C)/N=C1\CC(c2ccccc2)C(C#N)(C#N)C1(C#N)C#N (centres undefined) | 41 | 99% (active) | 89.3% (active) | 51 | 100% (active) | 89% (active) | 42 | 100% (active) | 88.5% (active) | 39 | 99% (active) | 88.5% (active) | 56 | 100% (active) | 89.6% (active) | 51 | 99% (active) | 91.5% (active) |
| Cc1ccc(NN(C)c2ccc(C)cc2)cc1 | -4 | 2% | 34.3% | -1 | -8% | 16.1% | -4 | -10% | -11.4% | 5 | -4% | 13.4% | 9 | 18% | 27.6% | -3 | 1% | 3.1% |
| Oc1ccccc1C1C=C(c2ccccc2)NC(N2CCCCC2)=C1c1nc2ccccc2[nH]1 (centres undefined) | -9 | -11% | 18.1% | -9 | -13% | -5.15% | -9 | -10% | 5.05% | -22 | -14% | 40% | -13 | 6% | 29.4% | 2 | -2% | 9.4% |
| CSc1ccc(/C=C2/C[N+](C)(C)C/C(=C/c3ccc(SC)cc3)C2=O)cc1 | 41 | 41% | 90.6% (active) | 22 | 22% | 90.7% (active) | 34 | 34% | 87.3% (active) | 20 | 20% | 86.5% (active) | 6 | 6% | 90.2% (active) | 32 | 32% | 86.7% (active) |
| CC(=O)c1c2c(cc3c1CC1(Cc4cc5c(cc4C1)C(=O)CCC5)C3)CCCC2 (centres undefined) | 34 | 32% | -15.8% | 23 | 25% | -16% | 22 | 27% | 8.95% | 22 | 30% | 8.4% | 32 | 33% | 6.25% | 28 | 29% | 13.8% |
| O=C(O)/C=C/c1ccc(Cl)cc1Cl | 6 | 95% (active) | 89.5% (active) | -8 | 56% | 33.5% | 2 | 39% | 65.8% | 1 | 57% | 37.8% | 41 | 85% (active) | 74.3% (active) | 6 | 94% (active) | 92.6% (active) |
| FC(F)(F)C(F)(F)C1(F)C(F)(F)C(F)(F)C(F)(F)C(F)(F)C1(F)F | -1 | -2% | 99.7% (active) | -2 | 1% | 99.5% (active) | -1 | -3% | 99.6% (active) | 1 | -8% | 97.2% (active) | 3 | 4% | 99.5% (active) | 2 | -2% | 99.2% (active) |
| Cc1cccc(N2C(=O)c3ccccc3C2(c2ccccc2)N2CCCCC2)c1 (centres undefined) | -1 | -5% | 65% | 0 | -1% | 28% | 4 | 2% | 73.7% (active) | 2 | -2% | 75.3% (active) | -2 | -6% | 50.3% | -2 | -9% | 58.5% |
| CS(=O)(=O)N\N=C1/C=C\C(=N/NS(C)(=O)=O)CCc2ccc(cc2)CC1 | -1 | 77% (active) | 86.3% (active) | 7 | 96% (active) | 88.8% (active) | -34 | 92% (active) | 93.3% (active) | -1 | 19% | 39.6% | -4 | 92% (active) | 90% (active) | 5 | 95% (active) | 94.5% (active) |
| CSc1nc(C)cc(SCc2ccc(Cl)cc2Cl)n1 | -3 | 4% | -20.9% | -3 | -7% | -20.6% | -2 | 8% | -0.95% | 2 | -1% | -36.7% | 2 | 18% | 75% (active) | -2 | 21% | -25.4% |
| Clc1ccc(OCC2CO2)c(Cl)c1 (centres undefined) | 43 | 93% (active) | 96.6% (active) | -17 | 40% | 91.5% (active) | 40 | 82% (active) | 92.2% (active) | 5 | 40% | 86.5% (active) | 6 | -7% | 14.9% | 16 | 84% (active) | 96.8% (active) |
| CN1C(=O)c2cccc3cc([N+](=O)[O-])cc(c23)C1=O | 6 | 80% (active) | 82.7% (active) | -16 | 76% (active) | 29.1% | 6 | 69% | 85.8% (active) | 17 | 80% (active) | 56.6% | 3 | 88% (active) | 64% | 15 | 53% | 56.6% |
| NCc1ccc(O)c(O)c1O | -2 | 78% (active) | 14.9% | 8 | 80% (active) | 14.4% | 8 | 61% | 38.2% | -16 | 52% | -2.75% | -2 | 82% (active) | 81.4% (active) | -22 | 83% (active) | 16.3% |
| BrC1CCCCCC1 | 2 | 10% | 51.9% | 3 | 16% | 34.5% | 1 | 22% | 57.4% | 6 | 14% | 27.4% | 5 | 35% | 37% | 6 | 24% | 81.7% (active) |
